The results in this text go back to PubChem BioAssay AID687016 (The Scripps Research Institute Molecular Screening Center, 2013).

The campaign covered roughly 370,000 compounds. About 2,800 (0.76%) were called active. Cut-off read from the data, not from the text of the source: active = inhibition above about 21%; inactive = the rest. The entries come from a sample that favours actives as a whole.

E3 ubiquitin-protein ligase UHRF1 (Homo sapiens), sequence (Q96T88 whole entry, looked up, the tested form may be a part): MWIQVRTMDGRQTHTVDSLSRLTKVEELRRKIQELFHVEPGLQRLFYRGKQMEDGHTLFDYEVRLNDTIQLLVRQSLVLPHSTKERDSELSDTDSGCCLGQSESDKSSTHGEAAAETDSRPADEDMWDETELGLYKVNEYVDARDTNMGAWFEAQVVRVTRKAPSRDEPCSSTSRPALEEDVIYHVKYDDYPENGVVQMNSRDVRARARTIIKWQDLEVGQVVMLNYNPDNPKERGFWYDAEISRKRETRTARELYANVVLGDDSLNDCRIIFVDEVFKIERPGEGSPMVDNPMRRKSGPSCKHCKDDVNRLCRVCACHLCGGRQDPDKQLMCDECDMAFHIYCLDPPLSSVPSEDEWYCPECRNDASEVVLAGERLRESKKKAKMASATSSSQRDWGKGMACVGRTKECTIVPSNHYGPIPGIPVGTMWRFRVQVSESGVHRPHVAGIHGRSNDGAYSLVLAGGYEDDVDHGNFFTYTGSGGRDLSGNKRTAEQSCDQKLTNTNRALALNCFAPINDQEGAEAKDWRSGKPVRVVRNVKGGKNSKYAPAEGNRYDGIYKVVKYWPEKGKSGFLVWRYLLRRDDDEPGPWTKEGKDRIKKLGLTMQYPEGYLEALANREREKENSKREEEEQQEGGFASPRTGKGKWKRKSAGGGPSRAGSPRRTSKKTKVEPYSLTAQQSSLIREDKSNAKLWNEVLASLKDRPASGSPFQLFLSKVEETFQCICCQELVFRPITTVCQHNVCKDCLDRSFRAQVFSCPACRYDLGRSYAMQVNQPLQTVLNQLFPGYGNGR

The assay concerns the target E3 ubiquitin-protein ligase UHRF1 (Homo sapiens) (UniProt Q96T88). The assay is described as follows: blockers of UHRF1 binding to methyl-oligo – biochemical, TR-FRET, human UHRF1, single concentration, counter-screen for MBD2 inhibitor project, primary screen (AID 687016).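 Note: UHRF1 SRA domain binding a hemimethylated CpG hairpin DNA probe; 0% = median of test compound wells and 100% = reference inhibitor.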 Conditions: UHRF1 binding to methylated oligo, at 4.4 µM, stronger effect = higher value. (In general: TR-FRET usually uses a lanthanide donor and a delayed reading to cut background.)
As a reminder, the inhibition is the change of the read-out against control, counted positive when it falls. `CCCCC(=O)Nc1ccc(C(=O)NCCCn2ccnc2)cc1`: the inhibition is -2.85% (inactive).

Turning to `Cc1cccc(NC(=O)CSc2nnc(CCNC(=O)OC(C)(C)C)o2)c1C`, the inhibition is 2.63% (inactive).

Regarding `COc1ccc(C(=O)OCC(=O)c2ccc(C)c(S(=O)(=O)N3CCOCC3)c2)cc1OC`, the inhibition was -0.9% (inactive).

On to `C=CCN(Cc1ccc2c(c1)OCO2)C(C#CC1CC1)C(C)(C)C` (configuration not stated), for which the inhibition is 1.41% (inactive).

Take `CCOC(=O)[C@]12CCCCC/C=C\1N(Cc1ccc(OC)cc1)C(=O)[C@H]2CC(=O)NCc1ccc(C)o1`: the inhibition was -2.03% (inactive).

As to `Cc1cc([N+](=O)[O-])nn1CCCC(=O)Nc1cccnc1Cl`, the inhibition is 1.45% (inactive).

On to `CCOc1ccc(-n2c(SCC(=O)Nc3cc(C)c(NC(=O)c4ccccc4)cc3OC)nnc2-c2cccs2)cc1`, for which the inhibition is -0.28% (inactive).

For `Cc1cccc(C(=O)Nc2c(-c3ccc(F)cc3)nc3ncccn23)c1`, the inhibition is -2.59% (inactive).

As to `CC[C@@H](CCC(=O)N(c1ccccc1)c1ccccc1)C1CC1`, the inhibition is 1.36% (inactive).

`CN(C)CCn1c(=S)[nH]c2ccc(Cl)cc2c1=O`: the inhibition is -4.42% (inactive).

Turning to `COc1ccc(C2Nc3ccccc3C(=O)N2Cc2cccs2)cc1COc1c(C)cccc1C` (configuration not stated), the inhibition was 1.56% (inactive).

For `Cc1cc(C)cc(OCC(=O)Nc2cc(NC(=O)COc3cc(C)cc(C)c3)cc(C(=O)O)c2)c1`, the inhibition was -0.86% (inactive).

As for `COc1ccc2c(c1)CN1CN(CCc3ccccc3)S(=O)(=O)CC21` (configuration not stated), the inhibition was -5.7% (inactive).

With `COC(=O)C1CN(CC(C)C)CCS(=O)(=O)N1Cc1ccc(C)cc1` (configuration not stated), the inhibition is 1.11% (inactive).

With `CC1CCN(C(=O)c2ncn3c2C(=O)N[C@@H](C)C3)CC1`, the inhibition is 22.7% (active).

Regarding `CCCCCC(=O)Nc1ccc(-c2cn3cccnc3n2)cc1`, the inhibition is 23.5% (active).

Consider `O=C(NCCOc1ccccc1F)Nc1ccc(Br)cc1`, for which the inhibition is 4.11% (inactive).

Regarding `COCCCNC(=O)C[C@H]1C[C@@]2(C(=O)OC)C(=C[C@H](C(C)(C)C)O[C@@H]2C)N(Cc2ccc(Cl)cc2Cl)C1=O`, the inhibition was -1% (inactive).

For `CCOC(=O)c1ccc2[nH]c(C)c(CN3CCN(C)CC3)c(=O)c2c1`, the inhibition is -2.6% (inactive).

Regarding `Cc1ccc(C(=O)N(Cc2ccccn2)CC2CCCO2)cc1` (configuration not stated), the inhibition is 0.72% (inactive).

Turning to `Cc1cnc(C(=O)N2CCCC(C(=O)c3ccc(C(F)(F)F)cc3)C2)cn1` (configuration not stated), the inhibition is 22% (active).

With `CCOc1ccc(NC(=O)c2ccc(CSc3nnnn3C)cc2)cc1`, the inhibition was -0.48% (inactive).
